From the supplement of paper PMC6555819

Key:
Assay in all cases: PBM binding z-score (relative to random genomic background probes); higher = stronger binding; sequences stand for … in GC…GCGATTGACAGCGTAGAATGAAGG
[1] = system: FXR:RXRa (NR concentration 270 nM, RXRa partner concentration 90 nM)
Method in brief: (§1)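 Probes were double-stranded and carried 34-nt variable regions with direct-repeat seeds, single-nucleotide variants, half-site ablations and random human genomic background sequences, printed on custom Agilent 4×180K protein-binding microarrays. Arrays were incubated 1 h with ligand-free nuclear receptor dimers in PBS pH 7.4, 2% milk, 0.02% Triton X-100, 1 mM DTT, 0.2 mg/mL BSA and 0.4 mg/ml salmon testes DNA. Antibodies against each partner (one per run) detected binding, and scanned fluorescence was regression-normalized. Binding z-scores use the random background probes as reference.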

[2] = system: LXRa:RXRa (NR concentration 270 nM, RXRa partner concentration 90 nM)
Method in brief: as §1

[3] = system: LXRa homodimer (NR concentration 270 nM)
Method in brief: as §1

[4] = system: LXRb:RXRa (NR concentration 270 nM, RXRa partner concentration 90 nM)
Method in brief: as §1

[5] = system: LXRb homodimer (NR concentration 270 nM)
Method in brief: as §1

[6] = system: PPARa:RXRa (NR concentration 270 nM, RXRa partner concentration 90 nM)
Method in brief: as §1

[7] = system: PPARg:RXRa (NR concentration 180 nM, RXRa partner concentration 90 nM)
Method in brief: as §1

[8] = system: PPARg:RXRa 270nM:90nM, anti-RXR (NR concentration 270 nM, RXRa partner concentration 90 nM)
Method in brief: as §1

[9] = system: PPARg:RXRa 30nM:10nM, anti-RXR (NR concentration 30 nM, RXRa partner concentration 10 nM)
Method in brief: as §1

[10] = system: PPARg:RXRa 90nM:30nM, anti-RXR (NR concentration 90 nM, RXRa partner concentration 30 nM)
Method in brief: as §1

[11] = system: PPARg:RXRa DBDmut IVT, anti-RXR (DBD mutation: RXRa K156A/R161A, NR concentration 270 nM, RXRa partner concentration 90 nM)
Method in brief: as §1

[12] = system: PPARg:RXRa IVT, anti-PPARg (NR concentration 270 nM, RXRa partner concentration 90 nM)
Method in brief: as §1

[13] = system: PPARg DBDmut:RXRa IVT, anti-PPARg (DBD mutation: PPARg1 K132A/R137A, NR concentration 270 nM, RXRa partner concentration 90 nM)
Method in brief: as §1

[14] = system: PPARg DBDmut IVT, anti-PPARg (DBD mutation: PPARg1 K132A/R137A, NR concentration 270 nM)
Method in brief: as §1

[15] = system: PPARg homodimer (NR concentration 180 nM)
Method in brief: as §1

[16] = system: PXR:RXRa (NR concentration 270 nM, RXRa partner concentration 90 nM)
Method in brief: as §1

[17] = system: PXR homodimer (NR concentration 270 nM)
Method in brief: as §1

[18] = system: RARa:RXR (NR concentration 270 nM, RXRa partner concentration 90 nM)
Method in brief: as §1

[19] = system: RARa homodimer (NR concentration 270 nM)
Method in brief: as §1

[20] = system: RARb:RXRa (NR concentration 270 nM, RXRa partner concentration 90 nM)
Method in brief: as §1

Sequence | PBM binding z-score [1] | PBM binding z-score [2] | PBM binding z-score [3] | PBM binding z-score [4] | PBM binding z-score [5] | PBM binding z-score [6] | PBM binding z-score [7] | PBM binding z-score [8] | PBM binding z-score [9] | PBM binding z-score [10] | PBM binding z-score [11] | PBM binding z-score [12] | PBM binding z-score [13] | PBM binding z-score [14] | PBM binding z-score [15] | PBM binding z-score [16] | PBM binding z-score [17] | PBM binding z-score [18] | PBM binding z-score [19] | PBM binding z-score [20]
TCTAGCAGACCAGAGGGTCACTCAAGAGGTACGG | 0.955 | 0.817 | -0.662 | 1.1 | -1.39 | 2.15 | 0.882 | 1.31 | 1.8 | 1.61 | 0.667 | -0.0326 | -0.965 | -2.06 | 0.364 | 1.38 | -0.694 | 1.85 | -0.734 | 1.81
GCAGACAGGTGAAACGCAGGTAACTCACGGTGGC | -0.0802 | 0.186 | -0.449 | -0.389 | -1.17 | 0.612 | 0.796 | -0.183 | -0.533 | -0.11 | 1.05 | 0.811 | 0.104 | -0.094 | -0.18 | -0.51 | -0.98 | 0.0228 | -0.454 | 0.558
ATCGAAAGGTCGATGGTGAGTATACCCACCCGAA | 3.01 | 2.38 | -0.15 | 1.83 | 0.391 | 3.29 | 1.48 | 1.85 | 0.714 | 1.02 | -0.671 | 0.8 | 0.684 | 0.102 | 1.04 | 1.51 | -0.361 | 2.18 | 0.322 | 3.03
CCTTACGGGTCACTCCACGTTATAGCATCGGAGT | 4.04 | 3.03 | 0.131 | 2.58 | 0.341 | 4.28 | 3.02 | 3.29 | 1.1 | 2.31 | 2.55 | 3.09 | 0.675 | 0.232 | 2.03 | 2.39 | 0.155 | 3.01 | 0.911 | 3.44
ACTCGCAGGCCAAGGGTCACTCAAGATTAGTCCG | 2.83 | 3.23 | 0.261 | 2.88 | -0.377 | 4.4 | 5.6 | 6.01 | 4.12 | 5.92 | 0.79 | 2.88 | -0.175 | 0.18 | 2.03 | 3.45 | -0.231 | 4.23 | 0.673 | 3.6
AGAATGTGGTTAAGATCAGGGAAACAGAATACAT | 0.33 | -0.14 | 0.153 | 0.27 | 0.174 | 0.172 | 0.496 | 0.291 | 0.299 | -0.247 | -0.145 | 0.0486 | 0.832 | 0.677 | 0.635 | 0.308 | 0.679 | 0.217 | 0.647 | 0.103
CCGACTGGGGCATAAGGTTACTATAAGCCAGCCC | 0.52 | 3.57 | 0.0863 | 1.26 | -1.18 | 1.63 | 2.33 | 2.96 | 0.95 | 2.34 | 2.65 | 3.13 | -0.815 | -1.53 | 0.494 | 0.29 | -0.23 | 0.911 | -0.358 | 1.45
TCTTGAAGATCAAGCAGGTTAAGAAAGCCTGAGT | 0.132 | 0.199 | -0.36 | 0.402 | -0.998 | 0.437 | -0.324 | 1.11 | 2.96 | 1.74 | 1.28 | -0.366 | 0.0587 | -0.888 | -0.603 | 0.456 | -0.168 | 0.215 | -1.22 | 0.0323
CGTCCAAGGTCAATGCTAGTTCAGTGAAAGCATT | 7.07 | 4.94 | 1.4 | 3.86 | 0.707 | 4.84 | 3.72 | 4.27 | 1.01 | 2.95 | 2.97 | 3.31 | 1.63 | 0.145 | 3.77 | 5.51 | 2.79 | 4.79 | 0.972 | 5.1
TCGAGTAGGTTAGTCGCGGCATTCAGCCAACATA | -0.279 | -0.139 | -0.606 | -0.576 | -1.32 | 0.228 | -0.37 | 0.565 | 1.03 | 0.9 | 1.72 | 0.971 | -0.971 | -1.42 | -0.911 | -0.398 | -0.771 | -0.208 | -0.937 | -0.138
TCTCGGAGGATACGAAGGTCAGAGCTTTCCAGAG | 0.399 | 0.672 | -0.0784 | 0.653 | -1.33 | 1.55 | 0.177 | 1.23 | 1.89 | 1.51 | 1.14 | 0.245 | -1.41 | -1.19 | 0.218 | 1.09 | -0.447 | 1.64 | -0.378 | 2.33
ATCTCTAGGTAGGACTCAGTTCAGTGAAGAACGC | 0.414 | 0.636 | 0.659 | 0.518 | 1.09 | 0.278 | 0.171 | 0.732 | 0.37 | 0.644 | 0.406 | 0.852 | 0.763 | 1.31 | 0.939 | 0.751 | 1.95 | 0.353 | 1.12 | 0.407
TCATATAGGTAAACAGGTGAAAGACCGTAAGTTA | 0.974 | 0.774 | 0.26 | 0.571 | -0.084 | 2.47 | 3.45 | 3.63 | 4.12 | 4.03 | 4.76 | 4.63 | 1.09 | 1.03 | 1.16 | 0.687 | 0.35 | 1.22 | 1.07 | 0.77
AGAACGAGGGCAATGAGTTGATAGAACGGGTGGC | 0.324 | 0.221 | -0.321 | -0.103 | -0.564 | 0.984 | 1.53 | 0.857 | 0.188 | 0.62 | 3.29 | 2.76 | 0.559 | -0.194 | 0.0958 | 1.47 | 4.31 | 0.324 | -0.124 | 1.83
